Compounds with a hit are over-represented: about 2.8% of the library has one in this group of screens.
hERG WT inh = qHTS for Inhibitors of KCHN2 3.1: Wildtype qHTS; U2OS, BacMam KCNH2, thallium flux FluxOr; active compounds read low; Voltage-gated inwardly rectifying potassium channel KCNH2 (Homo sapiens), Q12809; activity change, % at 1.84 µM; AID 720551, 2013; hit rate 0.37% among 340,000;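 active means maximum activity change below -70%; inconclusive means maximum activity change between -70% and -50%; inactive means maximum activity change above -50%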
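U2OS cells transduced with wild-type KCNH2 virus are loaded with FluxOr dye for 45 min, and thallium flux is measured in kinetic reads before and after stimulation buffer. Rate constants are normalized to DMSO controls.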
GLP-1R inv ag = qHTS of GLP-1 Receptor Inverse Agonists (Inhibition Mode); hit rate 1.6% among 410,000; Potency, µM (titrated, usually from 38.3 µM), usual class: inhibitors; HEK293 GLP-1R CRE-luciferase, luminescence, 24 h; GLP-1R form is constitutively active; AID 624417, 2012; Glucagon-like peptide 1 receptor (Homo sapiens), P43220; further: nearly all actives have a fitted effect of over 55% in size
Target sequence (P43220 whole entry, looked up): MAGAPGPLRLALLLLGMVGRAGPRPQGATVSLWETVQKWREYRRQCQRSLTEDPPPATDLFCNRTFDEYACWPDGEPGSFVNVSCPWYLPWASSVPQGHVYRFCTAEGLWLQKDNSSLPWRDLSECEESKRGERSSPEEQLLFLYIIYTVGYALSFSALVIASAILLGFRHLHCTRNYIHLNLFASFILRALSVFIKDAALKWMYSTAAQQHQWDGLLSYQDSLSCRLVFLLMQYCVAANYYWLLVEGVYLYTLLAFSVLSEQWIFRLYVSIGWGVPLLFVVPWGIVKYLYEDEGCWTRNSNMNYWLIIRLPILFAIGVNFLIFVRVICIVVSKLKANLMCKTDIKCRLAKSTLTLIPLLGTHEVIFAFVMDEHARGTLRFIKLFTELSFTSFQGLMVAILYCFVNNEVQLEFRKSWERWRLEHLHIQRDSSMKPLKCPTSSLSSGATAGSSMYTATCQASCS
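Constitutively active GLP-1R drives a cAMP-responsive luciferase in stably transfected HEK293 cells; test compounds are added after overnight (12 h) attachment and left 24 hr, and signal loss in luminescence marks inhibition.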
HEK293 tox = qHTS of GLP-1 Receptor Inverse Agonists: Cytotox Screen | hit rate 0.13% among 410,000 | HEK293 cAMP-luciferase reporter cells, luminescence, 24 h | Potency, µM (doses to about 38.3 µM), usual class: inhibitors | AID 624418, 2012;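 further: loss of luciferase light is scored as toxicity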
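Luminescence readout: signal drop marks cytotoxicity. Plated cells grew 12 h at 37 °C, 5% CO2, received 23 nL compound for 24 h, then got luciferase reagent, read after 12 min at RT.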
KCNH2 3.1 block = qHTS for Inhibitors of KCHN2 3.1: Mutant qHTS | Potassium voltage-gated channel subfamily H member 2, brain isoform KCNH2 3.1 (human) | U2OS KCNH2 3.1, thallium flux FluxOr; active compounds read low | activity change, % (tested at about 1.8 µM) | hit rate 0.95% among 340,000 | AID 720553, 2013;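 active means maximum activity change below -70%; inconclusive means maximum activity change from -70% to -50%; inactive means maximum activity change above -50%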;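 further: thallium influx rate constant from kinetic fluorescence after stimulation buffer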
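Kinetic fluorescence (2 min after stimulation buffer) measures Tl+ influx through KCNH2 3.1 expressed by viral transduction in U2OS cells; the rate constant is normalized against DMSO controls serving as positive and negative references.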
GLS inh = qHTS for Inhibitors of Glutaminase (GLS); GLS enzymatic activity, qHTS titration; Potency, µM (series often up to 45.5 µM), usual class: inhibitors; hit rate 0.21% among 410,000
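Assay buffer: 45 mM KH2PO4 pH 8.2, 0.02% Tween-20. hKGA acts on L-glutamine (1 mM solution added); product glutamate is reported by an oxidase/peroxidase Amplex Red coupling, with fluorescence taken at baseline and 30 min.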
GLP1R ag = qHTS of GLP-1 Receptor Agonists; Potency, µM (titrated, usually from 45.6 µM), hits mostly activators; HEK293 GLP-1R CRE-luciferase, luminescence, 4-6 h; cells express a hypersensitive GLP-1R form; hit rate 0.007% among 380,000; AID 624172, 2012
Each line names hits and unclear results; the compound was inactive in the other large screens. Unless noted, the call rests on the fitted dose curve; in most records, active means well fitted curve in the direction sought with a large enough effect; inconclusive means small, poorly fitted or top-dose-only effect, or another doubt; inactive means no such curve, though single readings can be large; an effect the other way counts as inactive or inconclusive.

Cc1nc2c(-c3ccccc3)c(C)[nH]n2c(=O)c1Cc1ccc(Br)cc1	GLP-1R inv ag inconclusive (no result: hERG WT inh, KCNH2 3.1 block, GLP1R ag)
O=C(Nc1ccc(Nc2ccccc2)cc1)c1ccc(Cl)cc1Cl	GLP-1R inv ag 8.9µM, GLS inh inconclusive
CCS(=O)(=O)c1ncc(N(Cc2ccco2)Cc2ccccc2F)c(C(=O)Nc2cccc(Cl)c2)n1	GLP-1R inv ag 8.9µM (no result: hERG WT inh, KCNH2 3.1 block, GLP1R ag)
CCOC(=O)c1c(-c2ccccc2)csc1NC(=O)CSc1ccccc1	GLP-1R inv ag inconclusive
O=c1c2c([N+](=O)[O-])cc([N+](=O)[O-])cc2sn1-c1ccc(Br)cc1	GLS inh 11µM
Cc1nonc1C1CCCN1Cc1nc(-c2ccccc2Cl)oc1C (configuration not stated)	GLP-1R inv ag inconclusive, KCNH2 3.1 block -94
COc1cc(OC)cc(C(=O)NCC(=O)Nc2ccc(-c3ccccc3)cc2)c1	GLP-1R inv ag inconclusive, HEK293 tox inconclusive, KCNH2 3.1 block -82
CC(CNC(=O)Cn1ncc2c3ccccc3n(Cc3cccc(Cl)c3)c2c1=O)c1ccccc1 (configuration not stated)	none (no result: hERG WT inh, KCNH2 3.1 block, GLP1R ag)
CCCCSCCCNC(=O)c1cn(CC)c2ccc(S(=O)(=O)N3CCCCCC3)cc2c1=O	none (no result: hERG WT inh, KCNH2 3.1 block)
Cc1ccc(C)c(CN2C(=O)c3ccccc3S(=O)(=O)c3ccc(C(=O)N4CCN(Cc5ccccc5)CC4)cc32)c1	none (no result: hERG WT inh, KCNH2 3.1 block, GLP1R ag)
COC(=O)c1ccc2c(=O)n(Cc3ccco3)c(SCC(=O)Nc3ccc(C)c(Cl)c3)nc2c1	KCNH2 3.1 block -75
CC(=O)Nc1ccc(NC(=S)NC(=O)c2oc3ccccc3c2C)cc1	none
C[C@H]1CCC2[C@](C)(CO)[C@@H](O)CC[C@]2(C)[C@@]12CCC(CO)(CCO)O2 (some centres not stated)	none
Cc1ccc(S(=O)(=O)Cc2ccc(C(=O)N3CCN(c4cccc(C)c4C)CC3)o2)cc1	GLP-1R inv ag 5.01µM, HEK293 tox inconclusive
CCOc1ccc2nc(N(Cc3cccnc3)C(=O)c3ccc4c(c3)OCCO4)sc2c1	none (no result: hERG WT inh, KCNH2 3.1 block, GLP1R ag)
O=C(/C=C/c1ccc(Cl)cc1)N(Cc1ccccc1)C1CCS(=O)(=O)C1 (configuration not stated)	KCNH2 3.1 block -75
Cc1ccccc1-c1cc(C(=O)O)n(CC2CC(c3cccnc3)=NO2)n1 (configuration not stated)	none (no result: hERG WT inh, KCNH2 3.1 block)
CC(C)CN1CCC(=O)N([C@H](COc2ccccc2)Cc2ccccc2)CC1	GLP-1R inv ag inconclusive, KCNH2 3.1 block -90
Cc1ccc(N2CCN(C(=O)c3ccccc3Br)CC2)c(C)c1	GLP-1R inv ag 10µM
COc1ccccc1N1CCN(S(=O)(=O)c2cc(C(=O)Nc3ccc(Oc4ccccc4)cc3)ccc2F)CC1	GLP-1R inv ag inconclusive (no result: hERG WT inh, KCNH2 3.1 block, GLP1R ag)
Cc1ccc(Cl)cc1N1CCN(CC(O)COC(C)C)CC1 (configuration not stated)	GLP-1R inv ag inconclusive, KCNH2 3.1 block -77
O=C(Nc1cccc(Cl)c1)C1CCCN(c2nn3cc(-c4ccc(F)cc4)nc3s2)C1 (configuration not stated)	GLP-1R inv ag inconclusive (no result: hERG WT inh, KCNH2 3.1 block, GLP1R ag)
Cc1cccc(OCCCC(=O)N2CCCCCC2)c1C	GLP-1R inv ag 8.9µM
Cc1c(C(=O)Nc2ccc(Cl)cc2)c2ccccn2c1CCc1ccncc1	GLP-1R inv ag inconclusive, KCNH2 3.1 block inconclusive
CCOc1cc(C(=S)N2CCCCC2)ccc1OS(=O)(=O)c1ccc(Br)cc1	GLP-1R inv ag inconclusive
CC(C)CCc1noc(CN(CC2CCC2)CC2CCCO2)n1 (configuration not stated)	GLP-1R inv ag inconclusive, KCNH2 3.1 block -72
O=c1[nH]ncc(N2CCN(C(c3ccccc3)c3ccccc3)CC2)c1Cl	GLP-1R inv ag 12.6µM
CCN(CC)C(=O)CSc1n[nH]c(=O)n1CCc1ccccc1	none
C=CCN1C(c2cccc(C(F)(F)F)c2)=CS/C1=C(\C#N)c1nnc(N2CCOCC2)n1-c1ccccc1	GLP-1R inv ag inconclusive
Cc1ccccc1COc1ccc(/C=N/NC(=O)c2nnn(-c3nonc3N)c2CN2CCC(C)CC2)cc1	GLP-1R inv ag inconclusive, KCNH2 3.1 block inconclusive
Cc1ccccc1CC1CCN(CCCNC(=O)Nc2ccccc2)CC1	GLP-1R inv ag 10µM, KCNH2 3.1 block -80
O=C(COC(=O)c1ccccc1Nc1ccccc1)c1ccccc1	hERG WT inh -269, HEK293 tox inconclusive
COc1cccc(CC2(CO)CCCN(Cc3[nH]c4ccc(C)cc4c3C)C2)c1 (configuration not stated)	hERG WT inh -88.9, GLP-1R inv ag inconclusive, HEK293 tox inconclusive, KCNH2 3.1 block -99.2
COc1ccc(OC)c(Nc2c3ccccc3nc3ccccc23)c1	GLP-1R inv ag 11.2µM
CCN(Cc1ccc(OC)c(F)c1)C(=O)CCl	GLP-1R inv ag 3.16µM
CCn1ccnc1CN(C)Cc1cn[nH]c1-c1ccc(OC)c(F)c1	GLP-1R inv ag 10µM
O=C(c1ccc2nc(N3CCCCC3)sc2c1)N1CCN(Cc2ccc3c(c2)OCO3)CC1	GLP-1R inv ag 10µM
O=C(NC(Cc1ccccc1)C(=O)O)c1ccccc1 (configuration not stated)	none
Cc1ccc(OCC(=O)Nc2ccccc2N2CCCC2)c(C)c1	hERG WT inh active, GLP-1R inv ag inconclusive
CC(=O)c1ccc(Nc2nc(-c3cccnc3)cs2)cc1	hERG WT inh -81
COc1ccc(S(=O)(=O)NC2CCSc3ccccc32)cc1OC (configuration not stated)	none
CCCC(=O)O[C@@H]1C[C@@H](C)N(C(=O)c2ccccc2)c2ccc(C)cc21	GLP-1R inv ag 10µM
CC(C)N1CCN(Cc2ccc(OC3CCCC3)cc2)CC1CCO (configuration not stated)	GLP-1R inv ag inconclusive
CN(C)c1nc(NCc2ccccc2)nc(N/N=C/c2ccc3c(c2)OCO3)n1	GLP-1R inv ag 10µM, HEK293 tox inconclusive
Cc1ccc(Cn2c(C(C)Nc3nc(-c4ccc(F)cc4)cs3)nc3cc(Cl)c(Cl)cc32)cc1 (configuration not stated)	GLP-1R inv ag 11.2µM
CC1(C(=O)NCc2cccc(C(F)(F)F)c2)CCN1C1Cc2ccccc2C1 (configuration not stated)	GLP-1R inv ag 13µM (no result: hERG WT inh, KCNH2 3.1 block)
CCOP(=O)(OCC)c1nc(-c2ccc(OC)cc2)oc1N1CCOCC1	none
Cc1cc(Br)cn2c(Cc3cccc(Cl)c3)c(-c3cccc(Cl)c3)nc12	GLP-1R inv ag 10µM (no result: hERG WT inh, KCNH2 3.1 block)
Cc1ccc(-c2noc(-c3nnn(-c4ccc(Br)cc4F)c3C)n2)cc1	none (no result: hERG WT inh, KCNH2 3.1 block, GLP1R ag)
